Each structure is given as a SMILES string. Like-named read-outs stand apart in the source and are kept apart here.

Set-up in all cases: species or system human, MV4-11 + K-562 + COLO205 + SK-N-BE2 + OVCAR-8
One assay deals with COX5A. To be noted: read-out: apparent Kd; compound concentrations: 100 nM and 1000 nM (sheet 'Samples'), CATDS: 4.9189359622159999E-2; n = 1.
A further assay relates to DCTPP1. To be noted: read-out: apparent Kd; compound concentrations: 100 nM and 1000 nM (sheet 'Samples'), CATDS: 4.6014352292288702E-2; n = 1.
A further assay deals with T1, DJA1.
T1 construct: gene DNAJA1
The note with it: read-out: apparent Kd; compound concentrations: 100 nM and 1000 nM (sheet 'Samples'), CATDS: 4.4193252056285201E-2; n = 1.

The test system of a further assay is GSK3A. To be noted: read-out: apparent Kd; compound concentrations: 100 nM and 1000 nM (sheet 'Samples'), CATDS: 0.122036106459496; n = 1.
For a further assay, the system named is GSK3B. To be noted: read-out: apparent Kd; compound concentrations: 100 nM and 1000 nM (sheet 'Samples'), CATDS: 7.9816759037496299E-2; n = 1.
The next assay concerns ICK. To be noted: read-out: apparent Kd; compound concentrations: 100 nM and 1000 nM (sheet 'Samples'), CATDS: 5.6669342720563003E-2; n = 1.
The test system of a further assay is IRAK4. To be noted: read-out: apparent Kd; compound concentrations: 100 nM and 1000 nM (sheet 'Samples'), CATDS: 4.1120656288718103E-2; n = 1.
The next assay has as its system NQO2. To be noted: read-out: apparent Kd; compound concentrations: 100 nM and 1000 nM (sheet 'Samples'), CATDS: 4.4133222473916003E-2; n = 1.
In another assay the test system is PDXK. The note with it: read-out: apparent Kd; compound concentrations: 100 nM and 1000 nM (sheet 'Samples'), CATDS: 4.47093082107951E-2; n = 1.
A further assay relates to PKM. The note with it: read-out: apparent Kd; compound concentrations: 100 nM and 1000 nM (sheet 'Samples'), CATDS: 4.24178727539107E-2; n = 1.
Another assay relates to PRKCA. The note with it: read-out: apparent Kd; compound concentrations: 100 nM and 1000 nM (sheet 'Samples'), CATDS: 0.16671093509257301; n = 1.
The test system of a further assay is PRKCB. The note with it: read-out: apparent Kd; compound concentrations: 100 nM and 1000 nM (sheet 'Samples'), CATDS: 0.103401892254312; n = 1.
The subject of another assay is PRKCD. The note with it: read-out: apparent Kd; compound concentrations: 100 nM and 1000 nM (sheet 'Samples'), CATDS: 0.14677324190073199; n = 1.
In a further assay the test system is PRKCQ. The note with it: read-out: apparent Kd; compound concentrations: 100 nM and 1000 nM (sheet 'Samples'), CATDS: 5.3878720766830299E-2; n = 1.
Another assay deals with RPS6KA3. To be noted: read-out: apparent Kd; compound concentrations: 100 nM and 1000 nM (sheet 'Samples'), CATDS: 4.20026996356445E-2; n = 1.
A further assay concerns RPS6KA6. The note with it: read-out: apparent Kd; compound concentrations: 100 nM and 1000 nM (sheet 'Samples'), CATDS: 0.184421750918566; n = 1.
A further assay has as its system RPS6KB1. To be noted: read-out: apparent Kd; compound concentrations: 100 nM and 1000 nM (sheet 'Samples'), CATDS: 4.3958496024185799E-2; n = 1.
Another assay concerns CLK4. The note with it: read-out: apparent Kd; compound concentrations:100 nM and 1000 nM (sheet 'Samples'); n = 1.
The subject of another assay is CSNK2A1;CSNK2A3. The note with it: read-out: apparent Kd; compound concentrations:100 nM and 1000 nM (sheet 'Samples'); n = 1.
A further assay concerns FER. To be noted: read-out: apparent Kd; compound concentrations:100 nM and 1000 nM (sheet 'Samples'); n = 1.
A further assay deals with FES. To be noted: read-out: apparent Kd; compound concentrations:100 nM and 1000 nM (sheet 'Samples'); n = 1.
For a further assay, the system named is GRK6. The note with it: read-out: apparent Kd; compound concentrations:100 nM and 1000 nM (sheet 'Samples'); n = 1.
For a further assay, the system named is IGF1R. The note with it: read-out: apparent Kd; compound concentrations: 100 nM and 1000 nM (sheet 'Samples'), CATDS: 0.29362976208520802; n = 1.
The test system of another assay is INSR. To be noted: read-out: apparent Kd; compound concentrations:100 nM and 1000 nM (sheet 'Samples'); n = 1.
The subject of the next assay is PIM1. To be noted: read-out: apparent Kd; compound concentrations:100 nM and 1000 nM (sheet 'Samples'); n = 1.
The test system of a further assay is PIM2. The note with it: read-out: apparent Kd; compound concentrations:100 nM and 1000 nM (sheet 'Samples'); n = 1.
A further assay relates to TNK1. The note with it: read-out: apparent Kd; compound concentrations:100 nM and 1000 nM (sheet 'Samples'); n = 1.
In a further assay the test system is CSNK1D. The note with it: read-out: apparent Kd, n = 1.
The test system of another assay is CSNK1E. To be noted: read-out: apparent Kd, n = 1.
Another assay concerns MAP2K2. To be noted: read-out: apparent Kd; compound concentrations:100 nM and 1000 nM (sheet 'Samples'); n = 1.
The subject of the next assay is MAPK11. To be noted: read-out: apparent Kd; compound concentrations:100 nM and 1000 nM (sheet 'Samples'); n = 1.
The test system of a further assay is MAPK14. The note with it: read-out: apparent Kd, n = 1.
In another assay the test system is MAPKAPK2. To be noted: read-out: apparent Kd, n = 1.
For a further assay, the system named is RAB6A;RAB6B. To be noted: read-out: apparent Kd; compound concentrations:100 nM and 1000 nM (sheet 'Samples'); n = 1.
A further assay relates to CSNK1A1. The note with it: read-out: apparent Kd; compound concentrations: 100 nM and 1000 nM (sheet 'Samples'), CATDS: 7.6615483507767895E-2; n = 1.
Another assay has as its system MAPK10. To be noted: read-out: apparent Kd; compound concentrations: 100 nM and 1000 nM (sheet 'Samples'), CATDS: 9.5737343662475993E-2; n = 1.
In another assay the test system is MAPK9. The note with it: read-out: apparent Kd; compound concentrations: 100 nM and 1000 nM (sheet 'Samples'), CATDS: 0.10171878103733301; n = 1.
The next assay concerns NLK. The note with it: read-out: apparent Kd; compound concentrations: 100 nM and 1000 nM (sheet 'Samples'), CATDS: 8.6878607565958693E-2; n = 1.
A further assay deals with PIP4K2C. The note with it: read-out: apparent Kd; compound concentrations: 100 nM and 1000 nM (sheet 'Samples'), CATDS: 7.4110853975201799E-2; n = 1.
Where [1] appears, read: compound concentrations:100 nM and 1000 nM (sheet 'Samples').

In the case of `CNCCCn1cc(C2=C(c3cn(C)c4ccccc34)C(=O)NC2=O)c2ccccc21.Cl` [RO0318044-001], the potency estimated from few doses in the assay with COX5A was 925 nM; in the assay with DCTPP1, 1150 nM; in the assay with DJA1, 1330 nM; with GSK3A, 114 nM; in the assay on GSK3B, 263 nM; in the assay with ICK, 610 nM. Further, the potency estimated from few doses was 1750 nM with IRAK4; 1330 nM with NQO2; 1270 nM in the assay on PDXK; 1550 nM in the assay on PKM; 67.8 nM in the assay with PRKCA; 154 nM with PRKCB. Also, the potency estimated from few doses was 83 nM in the assay with PRKCD; 703 nM in the assay on PRKCQ; 1610 nM in the assay with RPS6KA3; 58.2 nM with RPS6KA6; 1350 nM in the assay on RPS6KB1.

As for `COc1cc2c(cc1Nc1nc(Nc3ccsc3C(N)=O)c3cc[nH]c3n1)N(C(=O)CN(C)C)CCC2(C)C` [GSK2163632A], the potency estimated from few doses in the assay on CLK4 is 1180 nM; with CSNK2A1;CSNK2A3, 1950 nM; in the assay with FER it was 82.7 nM; in the assay with FES it was 212 nM; in the assay on GRK6, 2050 nM; with IGF1R, 22 nM. Also, the potency estimated from few doses in the assay with INSR is 6.22 nM; in the assay on PIM1 it was 647 nM; with PIM2, 1920 nM; in the assay with TNK1, 599 nM.

`CCc1ccc(Oc2nccc(-c3c(-c4ccc(F)cc4)ncn3C3CCNCC3)n2)cc1` [SB-242719]: the potency estimated from few doses is 419 nM in the assay on CSNK1D (setting [1]); 760 nM with CSNK1E (setting [1]); 2280 nM in the assay on MAP2K2; 779 nM in the assay on MAPK11; 24.4 nM in the assay on MAPK14 (setting [1]); 13.3 nM with MAPKAPK2 (setting [1]). Also, the potency estimated from few doses with RAB6A;RAB6B is 1360 nM.

For `CN1CCC(n2cnc(-c3ccc(F)cc3)c2-c2ccnc(NC3CCNCC3)n2)CC1` [SB-229482], the potency estimated from few doses is 1760 nM in the assay with CSNK1A1; 127 nM in the assay with CSNK1D (compound concentrations: 100 nM and 1000 nM (sheet 'Samples'), CATDS: 0.231386526780439); 159 nM with CSNK1E (compound concentrations: 100 nM and 1000 nM (sheet 'Samples'), CATDS: 0.20184204641009601); 810 nM in the assay on MAPK10; 121 nM with MAPK14 (compound concentrations: 100 nM and 1000 nM (sheet 'Samples'), CATDS: 0.239197237832417); 682 nM with MAPK9. In addition, the potency estimated from few doses in the assay on MAPKAPK2 (compound concentrations: 100 nM and 1000 nM (sheet 'Samples'), CATDS: 0.108564299414966) was 573 nM; with NLK it was 1100 nM; with PIP4K2C, 2040 nM.

The values above are taken from publication PMC11062922 (Nature Chemical Biology, 2023).
